From PubChem BioAssay AID1159580 (chemical genetic matrix, 2015)
Several values for one entry are separate records, joined by “and”; a condition that tells them apart may be missing. Identical values can stand only once. Screen size: about 5,500 compounds; about 2,000 (36%) were called active. About 18% were inconclusive and are not listed. Rule as the data show it: active = normalized growth mostly below about 0.91 (no sharp cut-off); inconclusive = no clear call, values can overlap the other calls; inactive = mostly above about 0.92. This is one part of the list.

Test: chemical genetic growth profiling, strain panel (AID 1159580);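 also: tested at 20 µM; growth read once vehicle control cultures reached saturation at 30 °C; 1 = growth at the plate median or of vehicle wells; lower values mean less growth of the strain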
Details: S. cerevisiae deletion strains, growth OD

Measured: normalized growth

CCCn1c(=O)c2[nH]c(C3CCCC3)nc2n(CCC)c1=O
inactive: locus YAL013W, strain DEP1, active compounds read low 0.992 | locus YAL021C, strain ccr4, active compounds read low 1.01 | locus YAL026C, strain drs2, active compounds read low 0.984 | locus YAL030W, strain snc1, active compounds read low 0.973 | locus YAL040C, strain CLN3, active compounds read low 0.995 | locus YBL061C, strain skt5, active compounds read low 0.989 | locus YBR009C, strain hhf1, active compounds read low 0.969 | locus YBR021W, strain FUR4, active compounds read low 1.01 | locus YBR023C, strain chs3, active compounds read low 0.986 | locus YBR171W, strain sec66, active compounds read low 0.976 | locus YBR229C, strain ROT2, active compounds read low 0.992 | locus YBR231C, strain swc5, active compounds read low 0.984 | locus YBR279W, strain paf1, active compounds read low 1 | locus YCL011C, strain gbp2, active compounds read low 0.986 | locus YCL016C, strain dcc1, active compounds read low 0.98 | locus YCL029C, strain bik1, active compounds read low 0.959 | locus YCL061C, strain MRC1 (second series), active compounds read low 0.999 | locus YCL061C, strain MRC1, active compounds read low 0.977 | locus YCL069W, strain vba3, active compounds read low 0.98 | locus YCR088W, strain abp1, active compounds read low 0.983 | locus YDL005C, strain med2, active compounds read low 0.992 | locus YDL035C, strain GPR1, active compounds read low 0.981 | locus YDL040C, strain nat1, active compounds read low 0.984 | locus YDL074C, strain BRE1, active compounds read low 0.973 | locus YDL101C, strain DUN1, active compounds read low 0.992 | locus YDL134C, strain PPH21, active compounds read low 0.993 | locus YDL185W, strain tfp1, active compounds read low 0.926 | locus YDL192W, strain arf1, active compounds read low 0.977 | locus YDR001C, strain nth1, active compounds read low 0.986 | locus YDR069C, strain doa4, active compounds read low 0.976 | locus YDR101C, strain arx1, active compounds read low 0.976 | locus YDR137W, strain rgp1, active compounds read low 0.954 | locus YDR150W, strain NUM1, active compounds read low 0.968 | locus YDR159W, strain sac3, active compounds read low 0.968 | locus YDR162C, strain NBP2, active compounds read low 0.998 | locus YDR195W, strain ref2 0.947 | locus YDR297W, strain sur2, active compounds read low 0.99 | locus YDR318W, strain mcm21, active compounds read low 0.964 | locus YDR334W, strain swr1, active compounds read low 0.988 | locus YDR335W, strain msn5, active compounds read low 0.987 | locus YDR363W, strain ESC2, active compounds read low 1.01 | locus YDR388W, active compounds read low 0.96 | locus YDR392W, strain spt3, active compounds read low 0.839 | locus YDR502C, strain sam2, active compounds read low 0.98 | locus YEL003W, strain gim4, active compounds read low 0.985 | locus YEL037C, strain rad23, active compounds read low 0.991 | locus YEL061C, strain CIN8 (second series), active compounds read low 0.987 | locus YEL061C, strain CIN8, active compounds read low 0.994 | locus YER002W, strain NOP16, active compounds read low 1.01 | locus YER015W, strain faa2, active compounds read low 1 | locus YER016W, strain bim1, active compounds read low 0.98 | locus YER110C, active compounds read low 0.949 | locus YER111C, strain swi4, active compounds read low 0.993 | locus YER155C, strain BEM2 (second series), active compounds read low 0.921 | locus YER155C, strain BEM2, active compounds read low 0.995 | locus YER167W, strain BCK2, active compounds read low 0.971 | locus YFR010W, strain ubp6, active compounds read low 0.992 | locus YGL078C, strain dbp3, active compounds read low 0.967 | locus YGL086W, strain mad1, active compounds read low 0.98 | locus YGL167C, strain pmr1, active compounds read low 0.982 | locus YGL173C, strain kem1, active compounds read low 0.983 | locus YGL227W, strain vid30, active compounds read low 0.98 | locus YGL240W, strain doc1, active compounds read low 0.989 | locus YGL248W, strain PDE1, active compounds read low 0.995 | locus YGL253W, strain hxk2, active compounds read low 0.992 | locus YGR078C, strain PAC10, active compounds read low 0.985 and 0.986 | locus YGR135W, strain pre9, active compounds read low 1 | locus YGR229C, strain SMI1, active compounds read low 0.996 and 0.953 | locus YGR252W, strain gcn5, active compounds read low 0.926 | locus YHR013C, strain ard1, active compounds read low 0.928 | locus YHR027C, strain rpn1, active compounds read low 0.988 | locus YHR030C, strain SLT2, active compounds read low 0.984 | locus YHR079C, strain IRE1 (second series), active compounds read low 0.975 | locus YHR094C, strain hxt1, active compounds read low 0.963 | locus YHR129C, strain ARP1, active compounds read low 0.985 | locus YHR142W, strain chs7, active compounds read low 0.988 | locus YHR200W, strain rpn10, active compounds read low 0.963 | locus YIL066C, strain RNR3, active compounds read low 0.972 | locus YIL073C, strain SPO22, active compounds read low 0.914 | locus YIL125W, strain kgd1, active compounds read low 0.985 | locus YIR030C, strain dcg1, active compounds read low 0.977 | locus YJL092W, strain hpr5, active compounds read low 1 | locus YJL095W, strain BCK1 (second series), active compounds read low 0.981 | locus YJL095W, strain BCK1, active compounds read low 0.996 | locus YJL115W, strain asf1, active compounds read low 0.994 | locus YJL129C, strain trk1, active compounds read low 0.943 | locus YJL134W, strain LCB3, active compounds read low 0.979 | locus YJL154C, strain vps35, active compounds read low 0.979 | locus YJL164C, strain tpk1, active compounds read low 0.988 | locus YJL166W, strain qcr8, active compounds read low 0.988 | locus YJL168C, strain set2, active compounds read low 0.971 | locus YJL187C, strain SWE1 (second series), active compounds read low 0.982 | locus YJL187C, strain SWE1, active compounds read low 0.995
